Compound activity deposited in PubChem by several laboratories.
Compounds with a hit are over-represented: about 27% of the library has one in this group of screens.
CYP2C9 inhib = blockers of cytochrome P450 2C9 activity – biochemical, luminescence, ADME assay, primary screen. AID 777, 2007. inhibition, % at 5 µM. CYP2C9 Supersomes, luciferin-H conversion. P11712. 96,000 tested, 20% active;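 active = blocking of liver enzyme CYP2C9 beyond about 50% at 5 µM, limit read from the data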
Target sequence (P11712 whole entry, looked up): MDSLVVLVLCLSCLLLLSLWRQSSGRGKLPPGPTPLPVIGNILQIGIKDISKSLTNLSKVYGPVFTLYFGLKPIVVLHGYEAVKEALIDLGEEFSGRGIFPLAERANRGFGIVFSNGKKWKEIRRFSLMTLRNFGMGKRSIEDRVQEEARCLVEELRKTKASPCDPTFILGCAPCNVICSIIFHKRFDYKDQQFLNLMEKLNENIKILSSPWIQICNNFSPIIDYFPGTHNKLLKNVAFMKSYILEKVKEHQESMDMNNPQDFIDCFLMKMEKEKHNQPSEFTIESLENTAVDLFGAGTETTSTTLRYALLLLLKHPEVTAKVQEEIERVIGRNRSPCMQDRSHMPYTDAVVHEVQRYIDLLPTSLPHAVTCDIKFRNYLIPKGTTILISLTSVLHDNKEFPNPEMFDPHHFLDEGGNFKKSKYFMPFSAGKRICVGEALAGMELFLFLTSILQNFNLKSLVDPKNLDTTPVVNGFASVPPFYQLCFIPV
Cav3 T inh = Cav3.2 calcium influx blockers – cell-based, Fluo-4 calcium fluorescence, FDSS, MLSMR library, primary screen | Voltage-dependent T-type calcium channel subunit alpha-1H (Homo sapiens), O95180 | Cav3.2-expressing cells; stronger effect = lower value | B-score at 10 µM | 100,000 tested, 4% active | AID 449739, 2010;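 active = single-dose well whose peak fluorescence ratio is a statistical outlier from its plate by either plate-standardised score or position-corrected B-score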
CYP2C19 inh = blockers of cytochrome P450 2C19 activity – biochemical, luminescence, ADME assay, primary screen. P33261. CYP2C19 Supersomes, luciferin-H EGE luminescence, 30 min. inhibition, % at 5 µM. 96,000 tested, 21% active. AID 778, 2007;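 active = CYP2C19 inhibition above a set limit at 5 µM in the primary screen, cut at about 50% in these data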;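 note: plate controls were negative control wells for no effect and 2.5 mM tranylcypromine positive control for full effect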
CYP2C19 activ = human CYP2C19 activators, primary screen, biochemical, luminescence | AID 1025, 2008 | 96,000 tested, under 10 active | recombinant CYP2C19, luciferin-H EGE luminescence; stronger effect = higher value; 0 = fully inhibited enzyme, 1 = untreated enzyme | activation factor at 5 µM;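 active = activation factor of at least 2 at 5 µM in the primary screen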;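 note: 0 = wells with 2.5 mM tranylcypromine and 1 = vehicle-only wells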
CYP2C9 activ = human CYP2C9 activators, primary screen, biochemical, luminescence. recombinant CYP2C9, luciferin-H conversion; stronger effect = higher value; factor 1 = untreated enzyme, 0 = blocked. activation factor at 5 µM. AID 1024, 2008. Cytochrome P450 2C9 (Homo sapiens), P11712. 96,000 tested, 1.4% active;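 active = activation factor of 2 or more for CYP2C9 at a 5 µM dose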;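 note: 0 = sulfaphenazole-blocked wells and 1 = vehicle-only wells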
Pyk2 oligo antag = antagonists of Pyk2 self-association, primary screen, Q293 cells, FERM NanoBiT luminescence, HTS; AID 1347419, 2020; stronger effect = lower value; 99,000 tested, 0.83% active; z-score (the deposit names both 25 µM and 10 µM);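 active = Z-score of -3 or lower, scaled per plate to the spread of control and sample wells; inactive = z-score above -3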;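 note: negative z-score means lost luminescence so less FERM oligomerization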
The depositor's hits bear a star; nt = no result shown.

SMILES | CYP2C9 inhib | Cav3 T inh | CYP2C19 inh | CYP2C19 activ | CYP2C9 activ | Pyk2 oligo antag
Cc1ccc(NC(=O)CCc2ccc(S(=O)(=O)N3CCOCC3)cc2)c(C)c1 | 65* | 1.1 | 51* | 0.5 | 0.3 | -0.03
Cn1c(CSCc2ccc(F)cc2)nnc1SCC(=O)N1CCN(c2ccccc2)CC1 | 5 | -1.9 | -2 | 1 | 0.9 | 1.9
O=C(NCCSc1c[nH]c2ccccc12)c1ccco1 | 62* | -0.041 | 19 | 0.8 | 0.4 | nt
O=C(CNC(=O)c1cccs1)c1ccc(F)cc1 | nt | -0.00043 | nt | nt | nt | 0.22
Cc1ccc(S(=O)(=O)N2CCC(C(=O)OCC(=O)N3CCc4ccccc43)CC2)cc1 | -9 | 0.57 | -3 | 1 | 1.1 | 0.79
O=S(=O)(c1ccc(Cl)cc1)N1CCSC1c1ccco1 (stereo unspecified) | 51* | -1.7 | 98* | 0 | 0.5 | -0.05
O=C(Cn1cc(C(=O)c2ccco2)c2ccccc21)Nc1ccccc1 | 11 | -0.69 | -7 | 1.1 | 0.9 | -2.1
CCOC(=O)CSc1nc(CC)nc2ccccc12 | 17 | 0.35 | 45 | 0.6 | 0.8 | 0.39
COc1cccc(C(=O)CSc2nc3cccnc3n2C)c1 | nt | 0.81 | nt | nt | nt | 0.44
Cn1c(SCc2cccc(C(F)(F)F)c2)nnc1-c1ccco1 | 14 | 0.9 | 72* | 0.3 | 0.9 | -0.51
CCCCCCCCOC(=O)C(NC(=O)CCC(=O)Nc1ccc(S(N)(=O)=O)cc1)C(O)c1ccccc1 (stereo unspecified) | 62* | 0.07 | 54* | 0.5 | 0.4 | 1.4
O=c1cc(NCc2ccco2)[nH]c(=O)n1-c1ccc(Br)cc1 | nt | -0.056 | nt | nt | nt | 0.59
CCC1CCCCN1C(=O)C1CC(c2cc(Cl)c(OC)cc2OC)=NO1 (stereo unspecified) | -94 | -1 | 72* | 0.3 | 1.9 | -0.52
COC(=O)COc1ccc(S(=O)(=O)NCc2ccncc2)cc1 | 70* | nt | 99* | 0 | 0.3 | 0.01
Cc1cc(C(F)(F)F)n2ncc(C(=O)O)c2n1 | -99 | 0.36 | -22 | 1.2 | 2* | nt
Cn1c(=O)c2c(ncn2Cc2ccc(Cl)c(Cl)c2)n(C)c1=O | 61* | 1.3 | 92* | 0.1 | 0.4 | -1.3
Cc1ccc(S(=O)(=O)NCCOC(=O)Nc2sc(=S)n(C)c2C)cc1 | -3 | nt | 73* | 0.3 | 1 | 0.62
CCCCCn1cnc2sc(CC)cc2c1=O | nt | nt | nt | nt | nt | -0.2
Cc1ccc(Cn2ncc3c(N4CCN(c5ccc(C)cc5)CC4)ncnc32)cc1 | 11 | nt | -16 | 1.2 | 0.9 | 0.28
COc1ccc(OC)c(NC(=O)c2ccc(NC(C)=O)cc2)c1 | -162 | -0.54 | -1 | 1 | 2.6* | -0.58
COc1ccc(OC)c(C(=O)c2coc3ccc(O)cc23)c1 | 73* | -4.7* | 70* | 0.3 | 0.3 | -1.4
CCCCNc1oc(-c2ccc(OC)cc2)nc1S(=O)(=O)c1ccccc1 | 18 | -0.28 | 54* | 0.5 | 0.8 | 0.65
CCOc1cc(S(=O)(=O)NCC2OCCc3ccccc32)c(OCC)cc1-n1cnnn1 (stereo unspecified) | 51* | 0.7 | 32 | 0.7 | 0.5 | 0.8
O=C(CN1C(=O)CCSc2ccccc21)Nc1ccc(F)cc1 | 80* | 0.46 | 95* | 0.1 | 0.2 | -0.04
CCn1c(CSc2nnc(-c3ccc4c(c3)OCO4)o2)nc2cc(S(=O)(=O)N(C)C)ccc21 | 81* | 2.2 | 83* | 0.2 | 0.2 | -0.38
SMILES | CYP2C9 inhib | Cav3 T inh | CYP2C19 inh | CYP2C19 activ | CYP2C9 activ | Pyk2 oligo antag
CCN(c1ccccc1)S(=O)(=O)c1cc(OC)ccc1OC | 69* | -0.9 | 90* | 0.1 | 0.3 | 0.27
O=C(CSc1ccc2c(c1)OCCO2)NCCc1ccc(Cl)cc1Cl | nt | nt | nt | nt | nt | -0.89
COc1cc2c(cc1OC)-c1cc(NC3CCCCCC3)nc(=O)n1CC2 | 4 | 0.74 | 0 | 1 | 1 | -1.5
O=C1CC(NCc2ccncc2)C(=O)N1c1ccc(Cl)cc1 (stereo unspecified) | 82* | 0.48 | 88* | 0.1 | 0.2 | -0.8
Cc1cc2nc(CCN3CCOCC3)n(S(=O)(=O)c3ccc(C(C)(C)C)cc3)c2cc1C | nt | -0.08 | nt | nt | nt | -0.24
O=[N+]([O-])c1cccc(/C=N/n2c(COc3ccccc3)n[nH]c2=S)c1 | 50 | -3.2 | 41 | 0.6 | 0.5 | 0.06
Cc1cc(C(=O)CN2C(=O)c3ccccc3S2(=O)=O)c(C)n1-c1ccccc1 | 66* | -3.4 | 79* | 0.2 | 0.3 | -0.56
CCN(CC)S(=O)(=O)c1ccc(C(=O)NCCc2cc3c(OC)ccc(OC)c3[nH]c2=O)cc1 | 85* | nt | 34 | 0.7 | 0.2 | -0.47
Cn1c(SCC(=O)Nc2ccc3nc(SCC(=O)N4CCCC4)sc3c2)nnc1-c1ccc(N)cc1 | 38 | nt | 16 | 0.8 | 0.6 | -0.7
CCc1nnc(NC(=O)CSc2ncc(-c3ccccc3)[nH]2)s1 | 66* | -0.38 | 25 | 0.7 | 0.3 | 0.1
O=C(Nc1cc2c(cc1Cl)OCCCO2)c1ccco1 | nt | nt | nt | nt | nt | -0.49
Cc1ccc(C)c(NC(=O)Cn2nnc(C(=O)NCc3cccs3)c2N)c1 | -26 | -1.3 | -15 | 1.2 | 1.3 | -0.04
COc1ccc(N2CCN(CCNC(=O)C3CCN(S(=O)(=O)c4cccs4)CC3)CC2)cc1 | 12 | 0.41 | 8 | 0.9 | 0.9 | 1.8
CCOc1ccc(C(=O)CSc2nnc(C3CC3)n2C)cc1 | nt | 0.48 | nt | nt | nt | 0.24
CCC(C)[C@H](N)c1nnc(SCC(=O)c2ccc(Cl)cc2)o1 (stereo partly specified) | 71* | -2.1 | 100* | 0 | 0.3 | -0.61
CCCCOCCCNC1=NCCCCC1 | 0 | 0.88 | -1 | 1 | 1 | 0.57
N#Cc1nc(Cc2ccccc2)oc1NCc1cccnc1 | nt | 0.28 | nt | nt | nt | -0.39
CCOC(=O)CSc1nc2ccccc2c(=O)n1CC | 26 | -1.4 | 24 | 0.8 | 0.7 | -0.51
CCCCOc1ccc(C(=O)C(CN2CCOCC2)c2ccccc2)cc1 (stereo unspecified) | nt | -3 | nt | nt | nt | -1.2
CCOc1ccc(S(=O)(=O)NCCC2=CCCCC2)c2ccccc12 | -1 | -2.4 | 88* | 0.1 | 1 | -2.6
COc1ccc(CCNS(=O)(=O)c2ccc3c(c2)CCN3C(=O)C2CC2)cc1OC | 66* | -4.8e-05 | 45 | 0.6 | 0.3 | 1.8
